# Assay results reported in the supplement of paper PMC8728848.
# Shown is part of a subset that was picked to be rich in the strongest signals.
# Tests used:
# Experiment in all cases: glycan array binding signal (z-score within array); higher = stronger binding
# Details in all cases: glycan notation: IUPAC condensed, linker removed
# [1] = target: Fuc(a1-2)Gal
# Procedure, shortened: (§1)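 The binding signal is a Z-score computed within each array and averaged over linkers. Arrays of the same protein sequence at different concentrations or buffers were also averaged together. Data originate from 3228 arrays in the Consortium for Functional Glycomics database, kept only where the protein sequence was available.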
# [2] = target: Fuc(a1-2)Gal(b1-3)GlcNAc(b1-2)Man(a1-3)[Fuc(a1-2)Gal(b1-3)GlcNAc(b1-2)Man(a1-6)]Man(b1-4)GlcNAc(b1-4)GlcNAc
# Procedure, shortened: as §1
# [3] = target: Fuc(a1-2)Gal(b1-3)GlcNAc(b1-3)[Gal(b1-4)GlcNAc(b1-6)]Gal(b1-4)Glc
# Procedure, shortened: as §1
# [4] = target: Fuc(a1-2)Gal(b1-3)[Fuc(a1-4)]GlcNAc(b1-3)[Gal(b1-4)GlcNAc(b1-6)]Gal(b1-4)Glc
# Procedure, shortened: as §1
# [5] = target: Fuc(a1-2)Gal(b1-4)GlcNAc(b1-2)Man(a1-3)[Fuc(a1-2)Gal(b1-4)GlcNAc(b1-2)Man(a1-6)]Man(b1-4)GlcNAc(b1-4)[Fuc(a1-6)]GlcNAc
# Procedure, shortened: as §1
# [6] = target: Fuc(a1-2)Gal(b1-4)GlcNAc(b1-2)[Fuc(a1-2)Gal(b1-4)GlcNAc(b1-4)]Man(a1-3)[Fuc(a1-2)Gal(b1-4)GlcNAc(b1-2)Man(a1-6)]Man(b1-4)GlcNAc(b1-4)GlcNAc
# Procedure, shortened: as §1
# [7] = target: Fuc(a1-2)Gal(b1-4)[Fuc(a1-3)]GlcNAc(b1-2)[Fuc(a1-2)Gal(b1-4)[Fuc(a1-3)]GlcNAc(b1-4)]Man(a1-3)[Fuc(a1-2)Gal(b1-4)[Fuc(a1-3)]GlcNAc(b1-2)Man(a1-6)]Man(b1-4)GlcNAc(b1-4)GlcNAc
# Procedure, shortened: as §1
# [8] = target: Fuc(a1-2)Gal6S(b1-4)Glc
# Procedure, shortened: as §1
# [9] = target: Fuc(a1-2)Gal6S(b1-4)Glc6S
# Procedure, shortened: as §1
# [10] = target: Gal(a1-3)Gal(b1-3)[Fuc(a1-4)]GlcNAc(b1-2)Man(a1-3)[Gal(a1-3)Gal(b1-3)[Fuc(a1-4)]GlcNAc(b1-2)Man(a1-6)]Man(b1-4)GlcNAc(b1-4)GlcNAc
# Procedure, shortened: as §1
# [11] = target: Gal(a1-3)Gal(b1-4)GlcNAc(b1-6)GalNAc
# Procedure, shortened: as §1
# [12] = target: Gal(a1-4)Gal(b1-4)GlcNAc
# Procedure, shortened: as §1
# [13] = target: Gal(a1-6)Glc
# Procedure, shortened: as §1
# [14] = target: Gal(b1-3)GalNAc(b1-3)Gal(a1-4)Gal(b1-4)Glc
# Procedure, shortened: as §1
# [15] = target: Gal(b1-3)GlcNAc(b1-3)Gal(b1-3)GlcNAc
# Procedure, shortened: as §1
# [16] = target: Gal(b1-3)GlcNAc(b1-3)Gal(b1-4)[Fuc(a1-3)]GlcNAc
# Procedure, shortened: as §1
# [17] = target: Gal(b1-3)GlcNAc(b1-3)Gal(b1-4)[Fuc(a1-3)]GlcNAc(b1-6)[Gal(b1-3)GlcNAc(b1-3)]Gal(b1-4)Glc
# Procedure, shortened: as §1
# [18] = target: Gal(b1-4)Gal
# Procedure, shortened: as §1
# [19] = target: Gal(b1-4)GlcNAc(b1-2)[Gal(b1-4)GlcNAc(b1-4)]Man(a1-3)[Gal(b1-4)GlcNAc(b1-2)Man(a1-6)]Man(b1-4)GlcNAc(b1-4)GlcNAc
# Procedure, shortened: as §1
# [20] = target: Gal(b1-4)GlcNAc(b1-3)Gal(b1-3)GlcNAc
# Procedure, shortened: as §1
# [21] = target: Gal(b1-4)GlcNAc(b1-3)Gal(b1-4)GlcNAc(b1-3)Gal(b1-4)GlcNAc(b1-2)[Gal(b1-4)GlcNAc(b1-3)Gal(b1-4)GlcNAc(b1-3)Gal(b1-4)GlcNAc(b1-6)]Man(a1-6)[Gal(b1-4)GlcNAc(b1-3)Gal(b1-4)GlcNAc(b1-3)Gal(b1-4)GlcNAc(b1-2)Man(a1-3)]Man(b1-4)GlcNAc(b1-4)[Fuc(a1-6)]GlcNAc
# Procedure, shortened: as §1
# [22] = target: Gal(b1-4)GlcNAc(b1-3)Gal(b1-4)GlcNAc(b1-3)Gal(b1-4)GlcNAc(b1-3)Gal(b1-4)GlcNAc(b1-3)Gal(b1-4)GlcNAc(b1-2)[Gal(b1-4)GlcNAc(b1-3)Gal(b1-4)GlcNAc(b1-3)Gal(b1-4)GlcNAc(b1-3)Gal(b1-4)GlcNAc(b1-3)Gal(b1-4)GlcNAc(b1-6)]Man(a1-6)[Gal(b1-4)GlcNAc(b1-3)Gal(b1-4)GlcNAc(b1-3)Gal(b1-4)GlcNAc(b1-3)Gal(b1-4)GlcNAc(b1-3)Gal(b1-4)GlcNAc(b1-2)Man(a1-3)]Man(b1-4)GlcNAc(b1-4)[Fuc(a1-6)]GlcNAc
# Procedure, shortened: as §1
# [23] = target: Gal(b1-4)GlcNAc(b1-3)Gal(b1-4)GlcNAc(b1-6)[Gal(b1-3)]GalNAc
# Procedure, shortened: as §1
# [24] = target: Gal(b1-4)GlcNAc(b1-3)Gal(b1-4)[Fuc(a1-3)]GlcNAc(b1-3)Gal(b1-4)[Fuc(a1-3)]GlcNAc
# Procedure, shortened: as §1
# [25] = target: Gal3S(b1-4)[Fuc(a1-3)]GlcNAc6S
# Procedure, shortened: as §1
binder,measurement,setting,value
GS7807E-bfa-538-23-538 (Bacteroides fragilis) (protein) TDSFESFNTNEAGFDNDSKKQDFNYYGIPLGIIQQGIYFNYDWGSGKNWPFQTMQNLGADLFSGYVHDFNPFNEGKNNSTYYMMDGWNGSTWDNTYGYIMPEVQKSETINEKDNIGFFGITKILKVELMHRLSDLYGPIVYTQFGSKTGSTPDTQQEAYKAFFNDLDTGIAKIREYQKANPDIESFAKFDILMPQGKRTFSEWIRFANSLRLRLAVRIAMADSKLAVAEAQKALTDEEGLLEGNDEVVAVSTSSGYTNPFGEINKAWGEVFMNANMESLLVGYEDPRMEKYFDKATGSDATSLIDYKGTYKGIRQGTGFSHKNYNGHSKSTITQQTDAVLMTPAEVWFLRAEAALRGWSSESVKDCYEKGVKASFAQWGAAGAEAYLESDRKPSDYVDAFKAANNVKAVNTLTPKWDDAAGNEDKLGRIITQKWLAMFPEGGEAWAEQRRTGYPRLFPVLVNQSEGTVDTNLGPRRLNFFVGIKTTNPEQYTQLVNALGGIDNCGTRLWWDTGRNF,glycan array binding signal (z-score),[1],-0.69
same,glycan array binding signal (z-score),[2],3.42
same,glycan array binding signal (z-score),[3],1.03
same,glycan array binding signal (z-score),[4],-0.553
same,glycan array binding signal (z-score),[5],-0.382
same,glycan array binding signal (z-score),[6],0.002
same,glycan array binding signal (z-score),[7],0.988
same,glycan array binding signal (z-score),[8],-0.644
same,glycan array binding signal (z-score),[9],-0.639
same,glycan array binding signal (z-score),[10],10.5
same,glycan array binding signal (z-score),[11],0.296
same,glycan array binding signal (z-score),[12],0.333
same,glycan array binding signal (z-score),[13],-0.29
same,glycan array binding signal (z-score),[14],0.143
same,glycan array binding signal (z-score),[15],0.812
same,glycan array binding signal (z-score),[16],-0.465
same,glycan array binding signal (z-score),[17],-0.627
same,glycan array binding signal (z-score),[18],-0.624
same,glycan array binding signal (z-score),[19],3.32
same,glycan array binding signal (z-score),[20],-0.306
same,glycan array binding signal (z-score),[21],4.56
same,glycan array binding signal (z-score),[22],0.867
same,glycan array binding signal (z-score),[23],4.07
same,glycan array binding signal (z-score),[24],0.531
same,glycan array binding signal (z-score),[25],-0.155
